Assay outcomes from PubChem.
Sampled rows, rich in hits. Any-hit rate of the full collection: about 0.82%.
LANA DNA inh: KSHV C-LANA DNA binding inhibition; MBP-C-LANA/FAM-LBS DNA binding, fluorescence polarization; inhibition, % at 9 µM; 340,000 compounds, 0.078% hits; AID 504423;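 active means highest replicate inhibition at or above 60% at 9 µM, even if other replicates fall short; inactive means all replicates below 60% inhibition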
Keap1 Nrf2 FP: inhibitors of human Keap1-Nrf2 protein-protein interaction; Q14145; Keap1 Kelch-Nrf2 peptide fluorescence polarization, 1536-well; inhibition, % at 9.4 µM; 340,000 compounds, 0.15% hits; in the data active means inhibition above about 12%;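 further: human Keap1 Kelch domain with fluorescein labeled Nrf2 9mer peptide probe; higher means more block of Keap1 binding to Nrf2 peptide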
Target sequence (Q14145 whole entry, looked up, the tested form may be a part): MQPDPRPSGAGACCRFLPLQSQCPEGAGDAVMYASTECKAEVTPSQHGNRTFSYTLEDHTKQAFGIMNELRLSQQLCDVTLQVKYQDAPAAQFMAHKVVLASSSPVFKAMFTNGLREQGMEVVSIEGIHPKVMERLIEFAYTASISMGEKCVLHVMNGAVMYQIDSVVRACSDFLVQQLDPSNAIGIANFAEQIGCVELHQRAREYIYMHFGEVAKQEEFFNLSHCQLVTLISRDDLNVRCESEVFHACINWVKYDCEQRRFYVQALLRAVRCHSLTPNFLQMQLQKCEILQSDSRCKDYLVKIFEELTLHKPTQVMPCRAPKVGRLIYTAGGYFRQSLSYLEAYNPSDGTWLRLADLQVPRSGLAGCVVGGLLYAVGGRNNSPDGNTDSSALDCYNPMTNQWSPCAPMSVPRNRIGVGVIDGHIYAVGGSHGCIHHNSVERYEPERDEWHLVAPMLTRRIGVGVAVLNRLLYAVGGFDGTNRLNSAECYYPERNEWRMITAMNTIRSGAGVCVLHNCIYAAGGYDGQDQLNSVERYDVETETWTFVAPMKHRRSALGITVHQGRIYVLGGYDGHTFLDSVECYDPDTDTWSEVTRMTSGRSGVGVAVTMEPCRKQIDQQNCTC
eLon inh: inhibits E. coli Lon protease. P0A9M0. purified E. coli Lon protease, fluorescence polarization. inhibition, % at 7.94 µM. 360,000 compounds, 0.42% hits; in the data active means inhibition above about 13%, passing the limit was not always enough
cardiac RTF act: increases calcium sensitivity of human cardiac regulated thin filaments; P19429+P45379; 340,000 compounds, 0.24% hits; IANBD-labeled TnC RTF fluorescence at EC20 calcium; 0% EC20 calcium, 100% full calcium; activation, % at 7.2 µM;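 active means activation above the mean over all tested compounds plus 3 SD, cut at about 30% in these data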;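 further: rise in fluorescence read as greater calcium sensitivity of cardiac thin filaments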
RTF Ca sens inh: cardiac RTF calcium desensitization | P19429+P45379 | IANBD-labeled cardiac RTF, Ca2+ fluorescence | inhibition, % at 7.15 µM | 340,000 compounds, 0.12% hits | AID 493244;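 active means inhibition above the mean inhibition of all tested compounds plus 3 SD, cut at about 17% in these data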;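 further: assay run at fixed EC70 calcium of 1.6 mM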
A number is an active result; i = inactive; nt = not tested or not shown.

SMILES | LANA DNA inh | Keap1 Nrf2 FP | eLon inh | cardiac RTF act | RTF Ca sens inh
Oc1[nH]c2ccc(Br)cc2c1N=Nc1ccc(F)cc1 | i | i | i | 467 | i
COc1ccccc1-c1cnc(C(O)c2ccc(C)cc2)[nH]1 (stereo not given) | nt | nt | i | nt | nt
Cc1cccc(N2N=C(C(=O)Nc3nc(C)cs3)CCC2=O)c1 | i | i | i | i | i
CCCN1C(=O)/C(=C/c2c(N3CCNC(=O)C3CC(=O)OCC)nc3c(C)cccn3c2=O)SC1=S (stereo not given) | i | i | i | 130 | i
O=S(=O)(O)c1cc(Cl)cc(N=Nc2ccc(O)cc2O)c1O | 84 | i | i | i | i
CS(=O)(=O)Nc1nc2n(n1)C(c1ccccc1)C=C(c1ccc(Br)cc1)N2 (stereo not given) | 74 | 35 | 99 | 82 | i
CC/C(=C(/CC)c1ccc(O)cc1)c1ccc(O)cc1 | i | nt | i | i | 18
CC(C)Cn1cc(-c2cccc3nccn23)cn1 | nt | nt | i | nt | nt
C=CCN(C(=O)Cn1c(C(=O)OC)cc2oc(C)cc21)c1ccccc1 | i | i | i | i | i
O=C1CC(c2ccccc2)c2ccccc21 (stereo not given) | i | i | i | i | i
CCCNC(=O)c1c(N)n(-c2ccc3c(c2)OCO3)c2nc3ccccc3nc12 | i | i | i | i | i
CCC(C(=O)N1CCN(Cc2ccc3c(c2)OCO3)CC1)n1nnc2ccccc2c1=O (stereo not given) | nt | nt | i | nt | nt
Cc1ccccc1-c1cc2nc(NCc3ccc4occc4c3)n(C)c(=O)c2s1 | nt | nt | i | nt | nt
COc1cc(/C=C2\Oc3cc(O)ccc3C2=O)ccc1O | i | i | i | 41 | i
Cc1cc(O)c2c(c1O)C(=O)[C@]13C(=C2O)C(=O)[C@@H]2[C@@H](O)[C@H]1[C@@H]1[C@H](O)[C@H]3C(=O)C3=C(O)c4c(O)cc(C)c(O)c4C(=O)[C@]312 | i | i | 27 | i | i
Cc1[nH]c(=O)c(C#N)c2c1COC(C)(C)C2 | i | i | i | i | i
CC(=O)Nc1nc2n(n1)C(c1ccccc1)C=C(c1ccccc1)N2 (stereo not given) | i | i | 31 | i | i
COc1ccc2nc(C)cc(NCc3ccc(F)cc3)c2c1 | i | i | i | 69 | i
CC(C)(C)N1C(=O)Cc2c1nc(N)c1c(N)nc(N3CCCCC3CO)c(C#N)c21 (stereo not given) | i | i | 50 | i | i
CCCCC1=CC2=C(c3ccco3)C(=O)C(C)(OC(=O)c3ccc(OC)cc3)C(=O)C2=CN1Cc1ccco1 (stereo not given) | i | i | i | i | i
CCN1C(=O)/C(=C/c2ccc(N3CCCC3)cc2)NC1=S | i | i | i | 151 | i
COc1cc(O)c2c(c1)OC(C)(C)CC2=O | i | i | i | i | i
CCN(CC)c1ccc2cc(C(N)=O)c(=N)oc2c1 | i | i | i | nt | nt
O=C(Nc1ccccc1)c1cc(C2CCCCN2S(=O)(=O)Cc2cccc(C(F)(F)F)c2)on1 (stereo not given) | nt | nt | i | nt | nt
COc1ccc(NC(=O)CN(C)C(=O)c2cc3c(s2)CCCCC3)cc1 | i | i | i | i | i
SMILES | LANA DNA inh | Keap1 Nrf2 FP | eLon inh | cardiac RTF act | RTF Ca sens inh
O=C(NCCCO)c1ccc2nc(-c3ccco3)c(-c3ccco3)nc2c1 | 68 | i | i | i | i
Cc1cc(/C=C2\NC(=S)N(C)C2=O)ccc1N1CCCC1 | i | i | i | 87 | i
CCN(CC)c1ccc2cc(-c3nnc(-c4ccncc4)o3)c(=O)oc2c1 | i | i | i | 163 | i
CN1CCc2c(sc(/N=C/c3cccs3)c2C(N)=O)C1 | i | i | i | 31 | i
CS/C(=N\S(=O)(=O)c1ccc(N)cc1)NS(=O)(=O)c1cccs1 | 113 | i | i | i | i
CC(=O)N1C(=O)C(=C2C=C(C)OC(C)=C2)c2ccccc21 | i | i | i | 66 | i
CC(=O)Oc1ccc2c(c1)O/C(=C\c1ccncc1)C2=O | i | i | 79 | 60 | i
CN=Cc1nc(-c2ccccc2)oc1O | i | i | i | i | i
CCn1cnc2cc(NCc3ccc(N(C)C)cc3)ccc21 | i | i | i | i | i
Cc1ccc(O)c(C(=O)c2cc(C#N)c(=O)n(-c3nccs3)c2)c1 | i | i | i | 69 | i
OC[C@H]1O[C@@H](c2nc3ccc(-c4nc(-c5cccs5)no4)cc3[nH]2)C[C@@H]1O | nt | nt | i | nt | nt
O=C(O)c1ccccc1C(=O)N1CCN(c2ccccc2)CC1 | i | i | i | i | i
COc1ccccc1S(=O)(=O)N(C)C[C@@H]1OCc2cnnn2CCCC(=O)N([C@H](C)CO)C[C@H]1C | nt | nt | i | nt | nt
CSc1ccc(Cn2c(C)c(C(=O)NCc3ccc4c(c3)OCO4)sc2=O)cc1 | nt | nt | i | nt | nt
Cc1ccc(C2OC34CCCCCC3C(C#N)(C(=N)O4)C2(C#N)C#N)cc1 (stereo not given) | i | i | i | i | i
COc1cc(OC)c(OC)cc1/C=C1/Cc2ccccc2C1=O | i | i | i | 31 | i
COc1ccc(NC(=O)C2(C)CCN2C)cc1OC (stereo not given) | nt | nt | i | nt | nt
CC(C)[C@@H]1Cc2[nH]c(=O)[nH]c(=O)c2[C@H](C)O1 | nt | nt | i | nt | nt
OC(c1cccnc1)c1nc(/C=C/c2ccc(C(F)(F)F)cc2)cs1 (stereo not given) | nt | nt | i | nt | nt
COC(CNC(=O)c1ccc2c3c(onc13)-c1ccccc1C2=O)OC | i | 101 | i | i | i
CCN(CC)c1ccc2cc(C=O)c(=O)oc2c1 | i | i | i | 425 | i
Cc1cccc(-n2c3nc(=O)[nH]c(=O)c-3cc3cc([N+](=O)[O-])ccc32)c1 | i | i | i | i | i
O=C(NC1(O)C(=O)c2ccccc2C1=O)c1ccccc1 | i | i | i | i | i
CCOC(=O)CC1C(=O)NCCN1c1nc2ccc(C)cn2c(=O)c1/C=C1\SC(=S)N(CC(C)C)C1=O (stereo not given) | i | i | i | 182 | i
CCN1CCN(Cc2ccc(NC(=O)c3ccc(C)c(NC(=O)c4nccn4C)c3)cc2C(F)(F)F)CC1 | i | i | i | i | i
SMILES | LANA DNA inh | Keap1 Nrf2 FP | eLon inh | cardiac RTF act | RTF Ca sens inh
Cc1ccc([C@H]2C[C@@H](O)[C@H](n3cc(C4CC4)nn3)CN2C(=O)c2cccs2)cc1 | nt | nt | i | nt | nt
CCCNC(=O)c1cc(S(=O)(=O)N2CCC3(CC2)OCCO3)ccc1F | nt | nt | i | nt | nt
O=C(Nc1nc2ccccc2s1)c1cccc(S(=O)(=O)N2CCc3ccccc32)c1 | i | i | i | i | i
c1ccc(-c2cnn3c(-c4ccccc4)c(-c4ccccc4)nc3n2)cc1 | i | i | i | 378 | i
CN1\C(=C/C=C/C=C/C=[N+](C)C)C(C)(C)c2ccccc21 | i | i | i | 218 | i
N=c1c(S(=O)(=O)c2ccc(Cl)cc2)cc2c(=O)n3ccccc3nc2n1C1CCCCC1 | i | 25 | i | i | i
Cc1ccc(S(=O)(=O)Nc2c3ccccc3nc(=O)n2-c2ccccc2)cc1 | i | i | i | i | i
Oc1ccc(/C=N/N=C/c2ccc(O)c(O)c2)cc1O | 77 | i | i | i | i
